Measured values as given in PubChem BioAssay (EPA / NIEHS).
Records with an inconclusive call do not appear. Activity calls are given as the source filed them. How the source made its calls, unless noted: active means hit-call score of the fitted dose curve at least 0.9, where 1 is the maximum; inconclusive means response in the unintended direction; inactive means score below 0.9.

Legend:
[1] = target: human Dual Specificity Protein Phosphatase 3 (DUSP3), DUSP3 (gene 1845) (UniProt P51452); experiment: NVS_ENZ_hDUSP3: NovaScreen (NVS) Enzymatic Assay for human Dual Specificity Protein Phosphatase 3 (DUSP3) (AID 2283152);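 further: phosphatase activity of recombinant human DUSP3 on a fluorogenic substrate without cells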
How it was run: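 Cell-free fluorescence-intensity enzyme activity assay with recombinant protein and substrate; loss of signal fitted relative to DMSO baseline. Primary screen in duplicate at 25 uM, actives then run in concentration series; measured 0 h after dosing.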

[2] = target: human Ephrin type-A Receptor 1 (EphA1), EPHA1 (gene 2041) (UniProt P21709); experiment: NVS_ENZ_hEphA1: NovaScreen (NVS) Enzymatic Assay for human Ephrin type-A Receptor 1 (EphA1) (AID 2283158);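 further: activity is signal loss versus DMSO meaning EphA1 kinase inhibition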
Protocol: NVS_ENZ_hEphA1 is a biochemical, single-readout assay that uses extracted gene-proteins in a cell-free assay. Measurements were taken 1 hour after chemical dosing in a 384-well plate.NVS_ENZ_hEphA1 is one of one assay component(s) measured or calculated from the NVS_ENZ_hEphA1 assay. It is designed to make measurements of enzyme activity, a form of enzyme reporter, as detected with fluorescence intensity signals by Fluorescence and electrophoretic mobility shift technology.Data from the assay component NVS_ENZ_hEphA1 was analyzed into 1 assay endpoint. This assay endpoint, NVS_ENZ_hEphA1, was analyzed in the positive analysis fitting direction relative to DMSO as the negative control and baseline of activity. Using a type of enzyme reporter, loss-of-signal activity can be used to understand changes in the enzymatic activity as they relate to the gene EPHA1. Furthermore, this assay endpoint can be referred to as a primary readout, because this assay has produced multiple assay endpoints where this one serves a enzymatic activity function. To generalize the intended target to other relatable targets, this assay endpoint is annotated to the kinase intended target family, where the subfamily is receptor tyrosine kinase.
(§1) Binding assays used specific radioligands (tritiated, iodinated) with non-radioactive competitive displacement ligands in agonist or antagonist protocols (as indicated) and various reference compounds and inhibitors to titrate specific binding to receptors and transporters. Most enzyme assays (CYPs, kinases, phosphatases, proteases, HDACs) used recombinant protein and specific substrates (fluorescence mostly, some colorimetric and radioactive) and inhibitors, followed by a biochemical separation of substrate and product. All assays for the biochemical HTS were initially run in duplicate at a single concentration (10 uM for CYP450 assays and 25 uM for all others). Assay-chemical combinations meeting a pre-defined threshold (e.g., 30% inhibition and other criteria defined below) were then run in singleton concentration-response format with maximum concentration of 20 uM for CYPs and 50 uM for all others. Each assay was run with positive and negative controls, and concurrent controls on every plate. The follow-up (secondary) screen tested active chemical-pairs in concentration series, as well as a few additional assays not tested in the primary screen, some selected negative inactives, and several cases re-run in the concentration series for confirmatory purposes.

[3] = target: human Matrix Metalloproteinase-9 (MMP9), MMP9 (gene 4318) (UniProt P14780); experiment: NVS_ENZ_hMMP9: NovaScreen (NVS) Enzymatic Assay for human Matrix Metalloproteinase-9 (MMP9) (AID 2283190);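 further: cell-free recombinant MMP9 protease activity read by fluorescent substrate signal; active means inhibition seen as loss of fluorescence signal versus DMSO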
How it was run: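 Inhibition was scored as loss of fluorescence signal against DMSO controls. The recombinant protease was exposed to chemicals for 1 hour before reading; initial testing used 25 uM in duplicate.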

[4] = target: human Phosphodiesterase 10 (PDE10), PDE10A (gene 10846) (UniProt Q9Y233); experiment: NVS_ENZ_hPDE10: NovaScreen (NVS) Enzymatic Assay for human Phosphodiesterase 10 (PDE10) (AID 2283195)
How it was run: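 Readout is fluorescence intensity following electrophoretic mobility-shift separation, 1 h after dosing of isolated PDE10A protein. Hits meeting a preset threshold at 25 uM went to concentration series (max 50 uM), analysed relative to DMSO.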

[5] = target: human Beta-secretase (BACE), BACE1 (gene 23621) (UniProt P56817); experiment: NVS_ENZ_hBACE: NovaScreen (NVS) Enzymatic Assay for human Beta-secretase (BACE) (AID 2283140);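 further: hits are inhibitors that reduce fluorescent substrate signal versus DMSO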
How it was run: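 Fluorescence intensity read-out of protease activity defines this endpoint; signal loss relative to DMSO baseline marks inhibition. Recombinant enzyme from SF9 cells, cell-free format, 1 h exposure. Single-concentration duplicate screen (25 uM) precedes concentration-series follow-up.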

[6] = target: Cytochrome P450 2C19 (Homo sapiens) (UniProt P33261); experiment: NVS_ADME_hCYP2C19: NovaScreen (NVS) CYP450-related Enzyme Activity (ADME) Assay for human CYP2C19 (AID 2283113);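 further: potency for inhibition seen as loss of fluorescent signal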
Protocol: NVS_ADME_hCYP2C19 is a biochemical, single-readout assay that uses extracted gene-proteins from insect cells in a cell-free assay. Measurements were taken 1 hour after chemical dosing in a 96-well plate.NVS_ADME_hCYP2C19 is one of one assay component(s) measured or calculated from the NVS_ADME_hCYP2C19 assay. It is designed to make measurements of enzyme activity, a form of enzyme reporter, as detected with fluorescence intensity signals by Fluorescence technology.Data from the assay component NVS_ADME_hCYP2C19 was analyzed into 1 assay endpoint. This assay endpoint, NVS_ADME_hCYP2C19, was analyzed in the positive analysis fitting direction relative to Acetonitrile as the negative control and baseline of activity. Using a type of enzyme reporter, loss-of-signal activity can be used to understand changes in the enzymatic activity as they relate to the gene CYP2C19. Furthermore, this assay endpoint can be referred to as a primary readout, because this assay has produced multiple assay endpoints where this one serves a enzymatic activity function. To generalize the intended target to other relatable targets, this assay endpoint is annotated to the cyp intended target family, where the subfamily is xenobiotic metabolism.
as §1, with “Assay-chemical combinations meeting a pre-defined threshold (e.g., 30% inhibition and other criteria defined below) were then run in singleton concentration-response format with maximum concentration of 20 uM for CYPs and 50 uM for all others.” left out

[7] = target: human Caspase 5 (CASP5), CASP5 (gene 838) (UniProt P51878); experiment: NVS_ENZ_hCASP5: NovaScreen (NVS) Enzymatic Assay for human Caspase 5 (CASP5) (AID 2283137)
Protocol: NVS_ENZ_hCASP5 is a biochemical, single-readout assay that uses extracted gene-proteins from E. coli in a cell-free assay. Measurements were taken 2 hours after chemical dosing in a 96-well plate.NVS_ENZ_hCASP5 is one of one assay component(s) measured or calculated from the NVS_ENZ_hCASP5 assay. It is designed to make measurements of enzyme activity, a form of enzyme reporter, as detected with fluorescence intensity signals by Fluorescence technology.Data from the assay component NVS_ENZ_hCASP5 was analyzed into 1 assay endpoint. This assay endpoint, NVS_ENZ_hCASP5, was analyzed in the positive analysis fitting direction relative to DMSO as the negative control and baseline of activity. Using a type of enzyme reporter, loss-of-signal activity can be used to understand changes in the enzymatic activity as they relate to the gene CASP5. Furthermore, this assay endpoint can be referred to as a primary readout, because this assay has produced multiple assay endpoints where this one serves a enzymatic activity function. To generalize the intended target to other relatable targets, this assay endpoint is annotated to the protease intended target family, where the subfamily is cysteine protease.
Binding assays used specific radioligands (tritiated, iodinated) with non-radioactive competitive displacement ligands in agonist or antagonist protocols (as indicated) and various reference compounds and inhibitors to titrate specific binding to receptors and transporters. Most enzyme assays (CYPs, kinases, phosphatases, proteases, HDACs) used recombinant protein and specific substrates (fluorescence mostly, some colorimetric and radioactive) and inhibitors, followed by a biochemical separation of substrate and product. All assays for the biochemical HTS were initially run in duplicate at a single concentration (10 uM for CYP450 assays and 25 uM for all others). […]

[8] = target: Mitogen-activated protein kinase 3 (Homo sapiens) (UniProt P27361); experiment: NVS_ENZ_hMAPK3: NovaScreen (NVS) Enzymatic Assay for human Mitogen-Activated Protein Kinase 3 (MAPK 3) (AID 2283177)
How it was run: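 Chemicals were first tested in duplicate at 25 uM, with hits re-run as concentration series (max 50 uM). Recombinant enzyme activity, measured 1 h post-dose in a cell-free format, was read by fluorescence/mobility shift relative to DMSO.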

[9] = target: rat CYP2A1, Cyp2a1 (gene 24894) (UniProt P11711); experiment: NVS_ADME_rCYP2A1: NovaScreen (NVS) CYP450-related Enzyme Activity (ADME) Assay for rat CYP2A1 (AID 2283114; active means hit-call score of the fitted dose curve at least 0.9, where 1 is the maximum; inactive means score below 0.9)
Protocol: NVS_ADME_rCYP2A1 is a biochemical, single-readout assay that uses extracted gene-proteins in a cell-free assay. Measurements were taken 0.75 hour after chemical dosing in a 96-well plate.NVS_ADME_rCYP2A1 is one of one assay component(s) measured or calculated from the NVS_ADME_rCYP2A1 assay. It is designed to make measurements of enzyme activity, a form of enzyme reporter, as detected with fluorescence intensity signals by Fluorescence technology.Data from the assay component NVS_ADME_rCYP2A1 was analyzed into 1 assay endpoint. This assay endpoint, NVS_ADME_rCYP2A1, was analyzed in the positive analysis fitting direction relative to Acetonitrile as the negative control and baseline of activity. Using a type of enzyme reporter, loss-of-signal activity can be used to understand changes in the enzymatic activity as they relate to the gene Cyp2a1. Furthermore, this assay endpoint can be referred to as a primary readout, because this assay has produced multiple assay endpoints where this one serves a enzymatic activity function. To generalize the intended target to other relatable targets, this assay endpoint is annotated to the cyp intended target family, where the subfamily is xenobiotic metabolism. […]

[10] = target: rat CYP2C13, Cyp2c13 (gene 171521) (UniProt P20814); experiment: NVS_ADME_rCYP2C13: NovaScreen (NVS) CYP450-related Enzyme Activity (ADME) Assay for rat CYP2C13 (AID 2283121)
How it was run: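 Inhibition is read as decreased fluorescent product formation, referenced to acetonitrile vehicle. Cell-free recombinant rat Cyp2c13 reaction ran 0.75 hour; compounds first at 10 uM in duplicate, then concentration series for actives.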

human Phosphodiesterase 10 (PDE10), PDE10A (gene 10846), sequence (Q9Y233 whole entry, looked up): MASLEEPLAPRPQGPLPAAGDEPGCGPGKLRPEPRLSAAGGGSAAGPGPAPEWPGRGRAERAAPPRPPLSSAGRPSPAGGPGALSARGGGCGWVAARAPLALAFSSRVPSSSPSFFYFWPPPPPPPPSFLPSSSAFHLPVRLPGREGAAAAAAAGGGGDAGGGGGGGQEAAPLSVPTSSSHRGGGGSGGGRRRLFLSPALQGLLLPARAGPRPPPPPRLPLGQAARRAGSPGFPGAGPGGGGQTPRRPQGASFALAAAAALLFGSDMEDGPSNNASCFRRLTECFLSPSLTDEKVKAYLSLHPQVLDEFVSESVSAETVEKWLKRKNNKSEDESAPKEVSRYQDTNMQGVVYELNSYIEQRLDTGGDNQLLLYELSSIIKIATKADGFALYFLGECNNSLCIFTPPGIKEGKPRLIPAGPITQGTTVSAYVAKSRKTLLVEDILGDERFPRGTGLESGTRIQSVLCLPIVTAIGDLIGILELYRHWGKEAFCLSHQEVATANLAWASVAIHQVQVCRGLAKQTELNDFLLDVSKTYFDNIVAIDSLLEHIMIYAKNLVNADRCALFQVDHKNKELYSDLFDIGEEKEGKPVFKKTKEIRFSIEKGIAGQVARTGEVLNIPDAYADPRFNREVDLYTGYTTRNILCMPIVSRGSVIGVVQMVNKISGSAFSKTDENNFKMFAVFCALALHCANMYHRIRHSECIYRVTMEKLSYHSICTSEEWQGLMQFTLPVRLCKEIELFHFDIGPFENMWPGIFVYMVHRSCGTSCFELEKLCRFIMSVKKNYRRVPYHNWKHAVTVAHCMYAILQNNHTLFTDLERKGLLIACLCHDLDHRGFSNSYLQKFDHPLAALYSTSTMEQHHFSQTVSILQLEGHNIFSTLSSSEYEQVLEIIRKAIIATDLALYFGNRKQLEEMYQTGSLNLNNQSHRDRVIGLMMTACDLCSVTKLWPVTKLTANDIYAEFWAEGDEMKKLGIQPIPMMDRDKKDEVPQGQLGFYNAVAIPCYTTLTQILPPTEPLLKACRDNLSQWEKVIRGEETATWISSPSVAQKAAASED
human Ephrin type-A Receptor 1 (EphA1), EPHA1 (gene 2041), sequence (P21709 whole entry, looked up): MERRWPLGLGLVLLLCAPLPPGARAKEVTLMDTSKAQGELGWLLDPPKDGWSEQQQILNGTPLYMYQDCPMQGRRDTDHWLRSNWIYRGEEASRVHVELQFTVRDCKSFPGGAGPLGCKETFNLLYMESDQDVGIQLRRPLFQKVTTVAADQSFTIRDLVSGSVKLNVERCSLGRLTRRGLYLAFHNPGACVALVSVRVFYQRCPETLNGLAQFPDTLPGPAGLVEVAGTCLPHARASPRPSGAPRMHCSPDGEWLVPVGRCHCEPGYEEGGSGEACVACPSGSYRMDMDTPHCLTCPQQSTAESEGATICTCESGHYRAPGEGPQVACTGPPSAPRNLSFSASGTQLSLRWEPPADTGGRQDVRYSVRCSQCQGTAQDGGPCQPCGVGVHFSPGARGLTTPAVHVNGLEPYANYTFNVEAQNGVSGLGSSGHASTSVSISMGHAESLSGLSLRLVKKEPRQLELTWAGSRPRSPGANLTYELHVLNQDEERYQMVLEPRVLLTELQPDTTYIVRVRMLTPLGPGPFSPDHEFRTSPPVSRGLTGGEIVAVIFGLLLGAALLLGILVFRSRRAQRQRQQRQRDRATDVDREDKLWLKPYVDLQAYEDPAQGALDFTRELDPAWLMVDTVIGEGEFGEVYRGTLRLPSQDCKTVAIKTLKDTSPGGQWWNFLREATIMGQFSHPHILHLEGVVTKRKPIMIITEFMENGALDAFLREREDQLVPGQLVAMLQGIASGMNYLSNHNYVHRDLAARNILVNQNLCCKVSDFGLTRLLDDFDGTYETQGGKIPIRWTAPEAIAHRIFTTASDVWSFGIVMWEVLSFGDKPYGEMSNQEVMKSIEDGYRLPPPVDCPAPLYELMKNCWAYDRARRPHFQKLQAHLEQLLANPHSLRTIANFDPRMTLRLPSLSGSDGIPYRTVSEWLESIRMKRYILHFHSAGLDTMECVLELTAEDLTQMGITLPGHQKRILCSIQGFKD
human Matrix Metalloproteinase-9 (MMP9), MMP9 (gene 4318), sequence (P14780 whole entry, looked up): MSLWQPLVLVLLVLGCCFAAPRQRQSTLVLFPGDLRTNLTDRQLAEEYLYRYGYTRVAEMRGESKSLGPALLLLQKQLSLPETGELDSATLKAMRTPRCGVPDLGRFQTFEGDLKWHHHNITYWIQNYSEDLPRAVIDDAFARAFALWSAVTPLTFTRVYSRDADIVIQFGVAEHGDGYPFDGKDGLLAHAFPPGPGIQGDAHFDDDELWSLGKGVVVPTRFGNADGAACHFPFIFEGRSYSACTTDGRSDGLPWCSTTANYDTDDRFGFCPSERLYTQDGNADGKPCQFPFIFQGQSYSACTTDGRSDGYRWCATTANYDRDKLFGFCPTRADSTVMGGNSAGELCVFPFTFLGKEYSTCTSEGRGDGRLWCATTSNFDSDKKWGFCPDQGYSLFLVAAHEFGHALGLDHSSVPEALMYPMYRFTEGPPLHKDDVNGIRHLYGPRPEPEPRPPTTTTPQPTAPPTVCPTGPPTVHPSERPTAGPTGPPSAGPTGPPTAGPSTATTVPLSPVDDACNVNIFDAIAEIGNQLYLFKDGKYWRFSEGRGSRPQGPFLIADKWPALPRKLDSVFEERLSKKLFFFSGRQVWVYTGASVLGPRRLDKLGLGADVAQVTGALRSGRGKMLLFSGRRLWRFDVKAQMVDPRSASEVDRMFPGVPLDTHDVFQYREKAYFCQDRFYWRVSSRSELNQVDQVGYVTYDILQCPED
human Caspase 5 (CASP5), CASP5 (gene 838), sequence (P51878 whole entry, looked up): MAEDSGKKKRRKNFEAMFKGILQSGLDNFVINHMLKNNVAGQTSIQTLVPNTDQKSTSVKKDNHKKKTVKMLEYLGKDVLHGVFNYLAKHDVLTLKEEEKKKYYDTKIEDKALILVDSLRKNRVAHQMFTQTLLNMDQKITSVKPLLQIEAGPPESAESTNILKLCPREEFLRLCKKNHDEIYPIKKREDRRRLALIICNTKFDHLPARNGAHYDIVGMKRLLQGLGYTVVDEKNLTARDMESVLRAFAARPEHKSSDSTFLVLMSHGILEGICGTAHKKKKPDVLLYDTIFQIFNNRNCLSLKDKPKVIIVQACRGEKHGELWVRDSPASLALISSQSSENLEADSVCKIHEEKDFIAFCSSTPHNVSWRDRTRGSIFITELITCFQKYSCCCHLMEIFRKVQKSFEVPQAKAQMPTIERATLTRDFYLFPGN
human Dual Specificity Protein Phosphatase 3 (DUSP3), DUSP3 (gene 1845), sequence (P51452 whole entry, looked up): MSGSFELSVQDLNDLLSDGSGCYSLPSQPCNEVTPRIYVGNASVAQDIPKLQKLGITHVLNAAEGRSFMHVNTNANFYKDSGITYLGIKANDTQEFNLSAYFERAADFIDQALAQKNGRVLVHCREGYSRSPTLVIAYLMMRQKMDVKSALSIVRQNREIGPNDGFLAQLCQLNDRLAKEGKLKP
human Beta-secretase (BACE), BACE1 (gene 23621), sequence (P56817 whole entry, looked up): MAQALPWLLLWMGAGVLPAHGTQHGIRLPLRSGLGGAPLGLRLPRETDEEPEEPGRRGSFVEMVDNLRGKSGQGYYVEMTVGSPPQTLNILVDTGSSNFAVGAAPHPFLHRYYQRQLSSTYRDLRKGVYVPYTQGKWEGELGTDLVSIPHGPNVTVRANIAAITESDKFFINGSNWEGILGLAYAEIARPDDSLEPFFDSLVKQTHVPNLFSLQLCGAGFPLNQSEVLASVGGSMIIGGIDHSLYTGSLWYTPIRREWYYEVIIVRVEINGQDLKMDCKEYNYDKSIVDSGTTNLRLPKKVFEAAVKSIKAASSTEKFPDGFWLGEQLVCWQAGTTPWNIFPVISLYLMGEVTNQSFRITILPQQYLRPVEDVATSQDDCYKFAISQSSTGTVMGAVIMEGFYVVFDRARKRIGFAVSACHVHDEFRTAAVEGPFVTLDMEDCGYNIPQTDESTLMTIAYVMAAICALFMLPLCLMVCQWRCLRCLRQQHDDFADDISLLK
Mitogen-activated protein kinase 3 (Homo sapiens), sequence (P27361 whole entry, looked up): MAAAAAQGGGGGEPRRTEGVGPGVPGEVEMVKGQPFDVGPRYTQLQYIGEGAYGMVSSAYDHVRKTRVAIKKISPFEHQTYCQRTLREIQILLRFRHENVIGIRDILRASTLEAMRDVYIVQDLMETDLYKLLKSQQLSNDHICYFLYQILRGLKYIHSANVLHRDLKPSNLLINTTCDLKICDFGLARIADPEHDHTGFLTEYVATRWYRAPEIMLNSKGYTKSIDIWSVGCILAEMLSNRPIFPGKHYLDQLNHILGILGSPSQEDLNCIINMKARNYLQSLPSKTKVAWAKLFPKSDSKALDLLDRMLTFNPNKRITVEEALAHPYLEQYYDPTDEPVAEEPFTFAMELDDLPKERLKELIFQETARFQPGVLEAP
rat CYP2A1, Cyp2a1 (gene 24894), sequence (P11711 whole entry, looked up): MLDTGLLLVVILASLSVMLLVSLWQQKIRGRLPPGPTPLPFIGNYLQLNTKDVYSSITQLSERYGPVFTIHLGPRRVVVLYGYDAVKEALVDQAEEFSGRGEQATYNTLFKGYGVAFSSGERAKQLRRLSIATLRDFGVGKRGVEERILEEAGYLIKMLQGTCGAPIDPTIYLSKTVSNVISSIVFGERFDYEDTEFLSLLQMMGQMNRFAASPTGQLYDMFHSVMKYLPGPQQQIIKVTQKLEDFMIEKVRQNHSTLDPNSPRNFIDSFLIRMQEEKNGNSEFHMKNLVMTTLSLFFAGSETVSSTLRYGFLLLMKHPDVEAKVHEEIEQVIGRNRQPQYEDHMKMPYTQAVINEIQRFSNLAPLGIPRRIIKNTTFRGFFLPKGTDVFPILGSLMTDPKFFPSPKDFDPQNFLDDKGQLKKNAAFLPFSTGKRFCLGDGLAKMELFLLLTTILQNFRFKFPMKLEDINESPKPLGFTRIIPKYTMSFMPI

O=C(c1ccccc1)c1ccc(O)cc1O
AC50 [1]: 16.5 µM (active) | outcome [2]: inactive | AC50 [3]: 13.7 µM (active)

Cc1cc(O)c(C(C)(C)C)cc1C(C)(C)C
outcome [2]: inactive

Brc1nc2ccccc2s1
outcome [2]: inactive

Cc1cc(=O)[nH]c(C(C)C)n1
AC50 [2]: 9.31 µM (active)

CCN(CC)c1ccc2c(c1)Oc1cc(N(CC)CC)ccc1C21OC(=O)c2ccccc21
outcome [4]: inactive

CC(=O)CCC(C)C
outcome [3]: inactive

CC(C)CCCC(C)CCO (stereo not given)
AC50 [3]: 6.27 µM (active)

CCC(C)CO (stereo not given)
outcome [5]: inactive | AC50 [3]: 6.58 µM (active)

C#CC(O)CCC (stereo not given)
outcome [4]: inactive

Brc1ccccn1
outcome [4]: inactive

O=C1c2c(O)ccc(Nc3ccc(CCO)cc3)c2C(=O)c2c([N+](=O)[O-])ccc(O)c21
AC50 [6]: 4.49 µM (active) | AC50 [7]: 0.148 µM (active) | AC50 [5]: 0.129 µM (active) | AC50 [1]: 2.37 µM (active)

CC1=CC2C3C=CC(C3)C2C1C (stereo not given)
AC50 [7]: 13.1 µM (active)

CCCCCCCCCCCCCC[P+](CCCC)(CCCC)CCCC
AC50 [8]: 20.2 µM (active) | AC50 [3]: 2.12 µM (active)

c1ccc(C[P+](c2ccccc2)(c2ccccc2)c2ccccc2)cc1
AC50 [6]: 1.87 µM (active)

Cc1ccc(O)c(-n2nc3ccccc3n2)c1
AC50 [3]: 9.4 µM (active)

CCCCCCCCn1sc(Cl)c(Cl)c1=O
AC50 [6]: 8.26 µM (active) | outcome [9]: inactive | outcome [10]: inactive

CC1=CCC2C(=O)OC(=O)C2C1 (stereo not given)
outcome [2]: inactive

C=CCOC(=O)CC(C)C
outcome [2]: inactive

Nc1cc([N+](=O)[O-])cc(Cl)c1O
outcome [4]: inactive

O=C1C=CC(=O)N1c1ccc(Cc2ccc(N3C(=O)C=CC3=O)cc2)cc1
AC50 [7]: 4.26 µM (active) | outcome [2]: inactive | AC50 [3]: 2.59 µM (active) | outcome [4]: inactive

Nc1cccnc1N
outcome [4]: inactive

O=C(Cl)c1ccc(Cl)cc1Cl
outcome [4]: inactive

C[C@]12CC[C@H]3C(=CCc4cc(O)ccc43)[C@@H]1CCC2=O
AC50 [6]: 1.95 µM (active)
